Screens (PubChem BioAssay)
Rows were chosen to be rich in hits. Some 2% of all compounds tested hit in one or more screens of this group.
KCNH2 WT inh = blocks the wildtype human KCNH2 potassium channel; hit rate 0.37% among 340,000; U2OS, BacMam KCNH2, thallium flux FluxOr; active compounds read low; Q12809; AID 720551; activity change, % at 1.84 µM;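 active = maximum activity change below -70%; inconclusive = maximum activity change between -70% and -50%; inactive = maximum activity change above -50%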
Target sequence (Q12809 whole entry, looked up): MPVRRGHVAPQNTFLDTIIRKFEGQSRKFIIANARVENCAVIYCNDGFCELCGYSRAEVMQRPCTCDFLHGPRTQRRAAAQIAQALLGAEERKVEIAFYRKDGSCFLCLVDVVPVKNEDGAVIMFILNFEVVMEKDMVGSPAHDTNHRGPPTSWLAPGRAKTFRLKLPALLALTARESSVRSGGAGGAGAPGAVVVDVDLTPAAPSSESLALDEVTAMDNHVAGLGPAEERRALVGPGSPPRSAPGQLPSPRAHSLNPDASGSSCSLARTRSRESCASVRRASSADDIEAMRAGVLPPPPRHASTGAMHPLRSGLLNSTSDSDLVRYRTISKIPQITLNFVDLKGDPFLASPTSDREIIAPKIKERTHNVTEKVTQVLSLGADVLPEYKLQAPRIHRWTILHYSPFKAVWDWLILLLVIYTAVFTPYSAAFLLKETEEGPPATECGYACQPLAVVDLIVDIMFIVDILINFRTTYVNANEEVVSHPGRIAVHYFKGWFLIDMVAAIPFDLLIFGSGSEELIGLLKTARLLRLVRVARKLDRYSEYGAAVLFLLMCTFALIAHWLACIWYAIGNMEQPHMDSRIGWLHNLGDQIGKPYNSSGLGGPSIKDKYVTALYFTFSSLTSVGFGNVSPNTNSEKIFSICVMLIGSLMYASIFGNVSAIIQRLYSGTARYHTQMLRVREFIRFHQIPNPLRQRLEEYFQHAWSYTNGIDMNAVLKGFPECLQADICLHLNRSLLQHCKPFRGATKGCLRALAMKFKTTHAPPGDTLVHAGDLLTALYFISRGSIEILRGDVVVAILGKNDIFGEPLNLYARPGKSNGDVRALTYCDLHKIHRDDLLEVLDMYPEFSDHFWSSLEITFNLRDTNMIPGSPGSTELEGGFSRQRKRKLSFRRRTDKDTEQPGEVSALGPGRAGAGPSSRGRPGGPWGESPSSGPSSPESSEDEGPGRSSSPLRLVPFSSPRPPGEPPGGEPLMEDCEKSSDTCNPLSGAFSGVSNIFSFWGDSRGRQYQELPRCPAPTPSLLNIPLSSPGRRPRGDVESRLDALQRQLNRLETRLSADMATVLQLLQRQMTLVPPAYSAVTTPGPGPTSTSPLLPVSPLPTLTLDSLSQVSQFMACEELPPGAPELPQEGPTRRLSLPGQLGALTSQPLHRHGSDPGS
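U2OS cells transduced with wild-type KCNH2 virus are loaded with FluxOr dye for 45 min, and thallium flux is measured in kinetic reads before and after stimulation buffer. Rate constants are normalized to DMSO controls.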
JMJD2E inh = blocks human JMJD2E demethylase activity | JMJD2E catalytic domain, FDH-coupled NADH fluorescence (FDH is formaldehyde dehydrogenase) | Potency, µM (highest dose often 57.1 µM), usual class: inhibitors | hit rate 1.6% among 230,000; active = well fitted inhibition curve with a large enough effect, not every such curve was filed as active; inconclusive = small, poorly fitted or top-dose-only effect, or another doubt; inactive = no such curve, though single readings can be large or run the other way; note: nearly all actives have a fitted effect of over 50% in size
CtBP-E1A blk = inhibitors of CtBP/E1A interaction; AlphaScreen GST-E1A/His-CtBP binding, 1536-well; active compounds read low; activity change, % (no concentration beside the values); hit rate 0.49% among 340,000; AID 651724
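AlphaScreen with 125 nM GST-E1A and 125 nM His-CtBP (5X stocks) in Tris pH 8.0, 300 mM NaCl, BSA, Tween 20, TCEP. Compounds preincubated 2 h at 37 deg C, then glutathione donor/nickel acceptor beads added for 1 h at 37 deg C in dark.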
KCNH2 3.1 inh = inhibitors of human KCNH2 3.1 potassium channel isoform; U2OS KCNH2 3.1, thallium flux FluxOr; active compounds read low; activity change, % (tested at about 1.8 µM); hit rate 0.95% among 340,000; AID 720553;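 active = maximum activity change below -70%; inconclusive = maximum activity change from -70% to -50%; inactive = maximum activity change above -50%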;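 note: thallium influx rate constant from kinetic fluorescence after stimulation buffer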
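Virally transduced U2OS (3.1 isoform, 4 h infection in dark at RT) → overnight 37 C → FluxOr + Red40 in HBSS/HEPES, 45 min → stimulation buffer, 2 min kinetic read → rate constant vs DMSO controls.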
Six1-Eya2 inh = inhibitors of human Six1/Eya2 interaction; activity change, % (no concentration beside the values); Q15475+O00167; hit rate 0.56% among 360,000; AID 651725; AlphaScreen GST-Six1/His-Eya2 binding, biochemical; active compounds read low
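Six1/Eya2 binding was read as AlphaScreen signal after compounds were pinned into GST-Six1 plus His-tagged Eya2 (5X stock 250/500 nM) in pH 8.0 Tris/NaCl/TCEP buffer, beads added, then incubated 1 h, 37 C, dark.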
Of the large screens only hits and unclear results are named; the others gave an inactive call; ! = not active in a repeat. Cut-off read from the data, not from the text of the source, unless noted: active = activity change below about -65%; inconclusive = mostly about -30% to -63%; inactive = weaker than that.

O=[N+]([O-])c1ccccc1N/N=C/c1ccccc1	KCNH2 3.1 inh -83 (no result: JMJD2E inh, CtBP-E1A blk)
OC[C@@H]1CN(Cc2cccs2)C[C@H](n2cnc3c(N4CCOCC4)ncnc32)O1	none (no result: KCNH2 WT inh, JMJD2E inh, KCNH2 3.1 inh)
COc1ccc(C(=O)NNC(=S)NC(=O)c2cccs2)cc1	none (no result: JMJD2E inh)
Cc1ccc(C)c(CN2CCC(CNC(=O)Nc3ccc(Cl)cc3)CC2)c1	KCNH2 3.1 inh -88 (no result: JMJD2E inh)
Cc1cccc(/C=N/Nc2cc(N3CCOCC3)nc(N3CCOCC3)n2)c1	JMJD2E inh inconclusive
Cc1cc(C)n(-c2ccc(C(=O)Nc3ccc(C)c(S(=O)(=O)N4CCOCC4)c3)cc2)n1	CtBP-E1A blk -76, Six1-Eya2 inh -73
CC(/C=N/Nc1nnc(C)c(=O)[nH]1)=C\c1ccccc1	none
COc1ccc(N2CCN(CCCn3ccc(NC(=O)OCc4ccccc4)nc3=O)CC2)cc1	KCNH2 3.1 inh inconclusive (no result: JMJD2E inh)
CC(=O)N1N=C(c2ccc(Cl)cc2)OC1c1ccc(C(C)C)cc1 (stereo not given)	JMJD2E inh inconclusive
COc1cc(C(=S)N2CCC(C)CC2)ccc1O	none
Cc1cc(=O)[nH]c2c(N=Nc3ccc(O)cc3)c(N)nn12	JMJD2E inh inconclusive, Six1-Eya2 inh -77.4 (no result: KCNH2 WT inh, CtBP-E1A blk)
Oc1ccccc1C=NNC(=S)NC1CC2C=CC1C2 (stereo not given)	CtBP-E1A blk inconclusive, Six1-Eya2 inh -77.2 (no result: JMJD2E inh)
Cc1cc(F)c(F)c(C(=O)N2CCOCC2)c1Cl	Six1-Eya2 inh -92.1
CN1C(=O)/C(=C2\SC(=S)N(CC3CCCO3)C2=O)c2ccccc21 (stereo not given)	none (no result: KCNH2 WT inh, CtBP-E1A blk, KCNH2 3.1 inh, Six1-Eya2 inh)
Cc1nn(C)cc1S(=O)(=O)Nc1ccc2c(c1)OCCO2	none (no result: CtBP-E1A blk)
COc1ccccc1Nc1nc(N)nc(CN2CCN(Cc3ccc4c(c3)OCO4)CC2)n1	KCNH2 3.1 inh -110.4
Cc1cc(C)nc(N/N=C/c2cc(Br)ccc2O)n1	JMJD2E inh inconclusive, CtBP-E1A blk -81, Six1-Eya2 inh inconclusive
CC1=NN(c2nc3ccccc3[nH]2)C(=O)C1Cc1ccccc1 (stereo not given)	JMJD2E inh inconclusive, CtBP-E1A blk -81, Six1-Eya2 inh -91
Cc1[nH]c2ccc(C(=O)NCCN3CCOCC3)cc2c1C	KCNH2 3.1 inh -99.6 (no result: JMJD2E inh, CtBP-E1A blk)
CCOc1ccc(/C=N/Nc2nc(C)cs2)c(O)c1	CtBP-E1A blk inconclusive, Six1-Eya2 inh -68 (no result: JMJD2E inh)
Cc1cccc(Cc2ccc(Cl)nn2)c1	none
CCOc1ccc(C(=O)c2ccncc2)cc1	none
Cc1nnc(SCC(=O)Nc2nccs2)o1	CtBP-E1A blk -73, Six1-Eya2 inh inconclusive (no result: JMJD2E inh)
O=C(COc1ccc(-c2nnco2)cc1)NC1CCS(=O)(=O)C1 (stereo not given)	none (no result: JMJD2E inh)
CCOc1ccccc1NC(=O)CN(c1ccc(OC)c(OC)c1)S(=O)(=O)c1ccc(C)cc1	KCNH2 3.1 inh -108 (no result: JMJD2E inh)
CC(=O)c1ccc(NC(=O)c2ccc(C)c(S(=O)(=O)N3CCOCC3)c2)cc1	none (no result: JMJD2E inh)
COc1cc(N=C2C(=O)N3CCCc4cccc2c43)cc(OC)c1	CtBP-E1A blk -76
O=C(N/N=C(\c1ccccc1)c1cccnc1)c1ccc(O)cc1	none (no result: JMJD2E inh)
O=C(Nc1nc(-c2ccccn2)cs1)C1CC1	CtBP-E1A blk -71.7, Six1-Eya2 inh inconclusive
OC(c1ccccn1)(c1ccccn1)c1ccccn1	Six1-Eya2 inh -85
CCc1nc2ccc(C(=O)NCc3cccs3)cn2c1N(CC)CCOC	none (no result: KCNH2 WT inh, JMJD2E inh, KCNH2 3.1 inh)
N#C/C(=C\c1cn(-c2ccccc2)nc1-c1cc2ccccc2o1)c1nc2ccccc2[nH]1	none
CC1(C)Cc2ccccc2C(NNC(=O)c2ccccn2)=N1	JMJD2E inh 25µM, CtBP-E1A blk inconclusive, Six1-Eya2 inh inconclusive
O=C(CCCc1ccccc1)Nc1ccnn1C1CCN(Cc2ccccc2F)CC1	none (no result: JMJD2E inh)
O=C(NNC(=O)c1c(O)c2ccccc2[nH]c1=O)c1ccccc1Br	CtBP-E1A blk inconclusive, Six1-Eya2 inh -75 (no result: JMJD2E inh)
CN(Cc1ccccc1)C(=O)COC(=O)C1=NNC(=O)CC1	none
COc1ccc(C)cc1-n1nnnc1SCC1CCCO1 (stereo not given)	KCNH2 WT inh -107.3
Cc1ccc(OCc2nnc(SCC(=O)CC(=O)Nc3ccccc3)o2)cc1	JMJD2E inh inconclusive
CC1=NN(c2ccc(F)cc2)C(=O)C1C(c1cccc(O)c1)c1c(C)[nH]n(-c2ccc(F)cc2)c1=O (stereo not given)	none
COc1ccccc1CN1CC(C(=O)N(C)Cc2nc(C)cs2)CCC1=O (stereo not given)	none (no result: JMJD2E inh)
CCC(NC(C)C)C(O)c1ccc(O)c2[nH]c(=O)ccc12 (stereo not given)	JMJD2E inh inconclusive
Cc1c(NC(=O)Nc2cccc(Cl)c2)c(=O)n(-c2ccccc2)n1C	none
CCN1/C(=C/C(C)=C/c2sc3ccccc3[n+]2CC)Sc2ccccc21	CtBP-E1A blk inconclusive, Six1-Eya2 inh -80.1!
CNc1cccccc1=S	JMJD2E inh 25.1µM
O=C(CN1CCNCC1)N1CCOCC1	none (no result: KCNH2 WT inh, JMJD2E inh, KCNH2 3.1 inh)
O=c1c2c([N+](=O)[O-])cc([N+](=O)[O-])cc2sn1-c1ccc(Br)cc1	JMJD2E inh 3.5µM, Six1-Eya2 inh inconclusive
CC[C@H](NC(C)C)[C@H](O)c1ccc(O)c(O)c1	JMJD2E inh 11.2µM (no result: KCNH2 WT inh, CtBP-E1A blk, KCNH2 3.1 inh, Six1-Eya2 inh)
O=C(N/N=C/c1cc(Cl)cc(Cl)c1O)c1ccncc1	JMJD2E inh inconclusive, Six1-Eya2 inh -91.7 (no result: CtBP-E1A blk)
N#CC1=C(N)Oc2c(ccc3cccnc23)C1c1cccnc1 (stereo not given)	JMJD2E inh inconclusive, CtBP-E1A blk -92, Six1-Eya2 inh -91
Cc1ccc(N2C(=O)CC(Sc3ncn[nH]3)C2=O)cc1C (stereo not given)	JMJD2E inh 1.3µM
COc1ccc(-c2csc(C3=C(O)CN(C(C)C)C3=N)n2)cc1OC	CtBP-E1A blk -77, Six1-Eya2 inh inconclusive
CCCCCCCCCn1c2c(c(=N)c3c1CCC3)CCC2	none
CCOC(=O)Cc1csc(NC(=O)NC2(C(F)(F)F)Oc3ccccc3O2)n1	JMJD2E inh inconclusive
O=C1NC(c2ccccn2)Nc2sc3c(c21)CCC3 (stereo not given)	JMJD2E inh inconclusive, CtBP-E1A blk -77, Six1-Eya2 inh -80
O=C(N/N=C/c1ccccc1Br)c1cccc(S(=O)(=O)N2CCOCC2)c1	none (no result: JMJD2E inh)
Cc1[nH]c2ccccc2c1/C=N/n1cnnc1	none
Cc1ccc(S(=O)(=O)N2c3ccccc3OCC2c2ccccc2)cc1 (stereo not given)	none
Cc1c(NS(=O)(=O)c2cccc3nsnc23)c(=O)n(-c2ccccc2)n1C	none
Cc1sc(NC(=O)c2ccco2)c(C(c2ccc(F)cc2)N2CCN(C)CC2)c1C (stereo not given)	none
OC(CNCC1(N2CCCCC2)CCCCC1)COc1ccc(Cl)cc1Cl (stereo not given)	KCNH2 WT inh inconclusive, JMJD2E inh inconclusive, KCNH2 3.1 inh -86
CCOc1ccc(NC(=O)c2c(NC(=O)CNCCN3CCOCC3)sc3c2CCC3)cc1	CtBP-E1A blk -82, Six1-Eya2 inh inconclusive (no result: JMJD2E inh)
